# Measurements published in PubChem BioAssay.
# Active and inactive are the calls of the source. Unless noted, how the calls were made is not given here.
# Key:
# [1] = tested on: Wnt5a (protein binding on small-molecule microarray); experiment: small molecules binding Wnt5a protein – biophysical, small-molecule microarray, 635/667 nm fluorescence, primary screen (AID 1142); details: 635 nm fluorescence, higher = more signal;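 further: fluorescence read at 667 nm with signal to noise per printed feature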
# [2] = ATP-based viability of Huh7 replicon cells – cell-based, CellTiter-Glo luminescence, basal, 48 h, cytotoxicity control for HCV replication inhibitor project, primary screen (AID 1143); details: higher = more signal, called active from +8 up or from −8 down;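 further: Huh7 hepatoma cells carrying a hepatitis C replication reporter with no stimulus; test concentration not given here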
# [3] = Pseudomonas biofilm growth suppression – PAO1 strain, BacTiter-Glo luminescence, LB-PBS, primary screen (AID 1144); details: P. aeruginosa PAO1 biofilm, 12 h, higher = more signal
# [4] = basal CRE-LacZ reporter activity in PC12 – cell-based, unstimulated, primary screen (AID 1145); details: no forskolin, luminescence, 4.5 h, higher = more signal, called active from +8 up or from −8 down
# [5] = forskolin-driven CRE-LacZ activity in PC12 – cell-based, CRE-LacZ reporter, forskolin-stimulated, primary screen (AID 1146); details: luminescence, 4.5 h, higher = more signal, called active from +8 up or from −8 down;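 further: PC12 cells with 6xCRE LacZ reporter stimulated by forskolin 10 µM; beta-galactosidase reporter signal reflecting CREB driven transcription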
# [6] = molecular target: Streptavidin (Streptomyces avidinii) (UniProt P22629); experiment: compounds binding control protein streptavidin – biophysical, small-molecule microarray, 635/667 nm fluorescence, artefact control for SMM compound annotation, primary screen (AID 1147); details: higher = more signal;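 further: signal reflects streptavidin binding to arrayed compounds as a control protein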
# [7] = probe aInhba binding on compound microarray – biochemical, small-molecule microarray, 635/667 nm fluorescence, primary screen (AID 1148); details: higher = more signal;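 further: score merges 667nm spot fluorescence with signal-to-noise for antibody binding to printed compounds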
# Torsin-1A (Homo sapiens) [8] = molecular target: Torsin-1A (Homo sapiens) (UniProt O14656); experiment: TOR1A wild-type binding on microarray – cell lysate, small-molecule microarray, lysate, 635/667 nm, primary screen (AID 1149); details: COS7 hTOR1A-WT lysate, 635 nm fluorescence, higher = more signal
# Torsin-1A (Homo sapiens) [9] = molecular target: Torsin-1A (Homo sapiens) (UniProt O14656); experiment: torsin A mutant lysate binding on microarrays – cell lysate, small-molecule microarray, COS7 lysate, 635/667 nm fluorescence, primary screen (AID 1150); details: COS7 hTOR1A mutant lysate, 635 nm fluorescence, higher = more signal;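 further: score pools 667 nm emission and signal to noise measuring lysate protein binding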
# [10] = tested on: Sonic hedgehog protein (Shh); experiment: Sonic hedgehog microarray binding compounds – biochemical, small-molecule microarray, 635/667 nm fluorescence, primary screen (AID 1151); details: 635 nm fluorescence, higher = more signal;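 further: Shh protein binding to compounds spotted on small-molecule microarray slides; score combines spot fluorescence intensity with signal-to-noise across triplicate slides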
# [11] = optical density shifts of acrAB sulA E. coli – strain DRC41, OD650, 48 h, E. coli filamentation inducer project, primary screen (AID 1152); details: higher = more signal, called active from +8 up or from −8 down;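 further: E. coli MC1000 strain DRC41 lacking acrAB efflux pump and sulA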
# [12] = probe aLefty1 binding on compound microarray – biochemical, small-molecule microarray, 635/667 nm fluorescence, primary screen (AID 1153); details: higher = more signal;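 further: score merges spot fluorescence with signal-to-noise ratio from the scanned slide images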
# [13] = plasmodial surface anion channel blockers, osmotic lysis – cell-based, P. falciparum Indochina, OD700, 1 h, primary screen (AID 1154); details: P. falciparum Indochina infected RBC osmotic lysis, higher = more signal, called active from +8 up or from −8 down
# [14] = plasmodial surface anion channel blockers, osmotic lysis – cell-based, P. falciparum Indochina, OD700, 2 h, primary screen (AID 1155);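 further: lysis reports solute entry through the parasite surface anion channel PSAC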; details: P. falciparum Indochina infected erythrocytes, higher = more signal, called active from +8 up or from −8 down
# [15] = changes in parasitized red cell lysis, either direction – P. falciparum Indochina, OD700, 3 h, PSAC antagonist project, primary screen (AID 1156); details: P. falciparum-infected erythrocytes, osmotic lysis, higher = more signal, called active from +8 up or from −8 down
# [16] = plasmodial surface anion channel blockers, osmotic lysis – cell-based, P. falciparum Indochina, OD700, 18 h, primary screen (AID 1157); details: P. falciparum Indochina infected erythrocytes, osmotic lysis OD700, 18 h; higher = more signal, called active from +8 up or from −8 down
# [17] = S6 kinase pathway phospho-S6 level changes – cell-based, A549, cytoblot, luminescence, serum-stimulated, primary screen (AID 1158); details: 5 h, higher = more signal;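 further: serum-stimulated A549 lung adenocarcinoma cells; signal is phosphorylated S6 detected by cytoblot immunostaining with HRP secondary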
# [18] = molecular target: NADPH oxidase 2 (Homo sapiens) (UniProt P04839); experiment: compounds shifting NOX2 Amplex Red fluorescence – cell-based, HEK293-NOX2, PMA-stimulated, NOX inhibitor project, primary screen (AID 1159); details: 45 min, higher = more signal, called active from +8 up or from −8 down; further: test concentration not given here
# [19] = molecular target: NADPH oxidase 4 (Homo sapiens) (UniProt Q9NPH5); experiment: compounds shifting NOX4 Amplex Red fluorescence – cell-based, HEK293-NOX4, tetracycline-induced, NOX inhibitor project, primary screen (AID 1160); details: HEK293-NOX4, Amplex Red H2O2 fluorescence, 45 min; higher = more signal, called active from +8 up or from −8 down
# [20] = molecular target: NADPH oxidase 5 (Homo sapiens) (UniProt Q96PH1); experiment: compounds shifting NOX5 Amplex Red fluorescence – cell-based, HEK293-NOX5, NOX inhibitor project, primary screen (AID 1161); details: HEK293-NOX5, ionomycin, 45 min, higher = more signal
# Sequence of NADPH oxidase 5 (Homo sapiens) (Q96PH1 whole entry, looked up): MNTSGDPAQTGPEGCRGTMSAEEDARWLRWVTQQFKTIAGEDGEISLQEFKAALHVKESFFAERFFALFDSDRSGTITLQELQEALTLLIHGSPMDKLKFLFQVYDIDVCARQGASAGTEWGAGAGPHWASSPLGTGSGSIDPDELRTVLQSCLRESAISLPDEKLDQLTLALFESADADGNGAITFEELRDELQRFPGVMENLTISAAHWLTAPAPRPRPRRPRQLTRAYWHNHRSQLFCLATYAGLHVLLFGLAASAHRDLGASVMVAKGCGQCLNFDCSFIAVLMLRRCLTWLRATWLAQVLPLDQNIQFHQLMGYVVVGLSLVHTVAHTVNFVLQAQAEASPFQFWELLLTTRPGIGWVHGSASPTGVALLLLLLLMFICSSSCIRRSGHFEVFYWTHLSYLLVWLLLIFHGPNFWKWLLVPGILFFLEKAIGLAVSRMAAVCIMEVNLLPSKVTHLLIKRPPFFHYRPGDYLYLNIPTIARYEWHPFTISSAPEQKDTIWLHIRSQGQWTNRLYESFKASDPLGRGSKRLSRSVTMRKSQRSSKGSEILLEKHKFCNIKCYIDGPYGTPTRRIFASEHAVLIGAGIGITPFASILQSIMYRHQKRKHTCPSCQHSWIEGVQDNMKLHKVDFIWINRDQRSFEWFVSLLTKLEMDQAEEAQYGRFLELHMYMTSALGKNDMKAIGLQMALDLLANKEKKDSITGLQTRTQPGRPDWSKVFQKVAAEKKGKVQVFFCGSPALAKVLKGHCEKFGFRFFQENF
# Sequence of NADPH oxidase 2 (Homo sapiens) (P04839 whole entry, looked up): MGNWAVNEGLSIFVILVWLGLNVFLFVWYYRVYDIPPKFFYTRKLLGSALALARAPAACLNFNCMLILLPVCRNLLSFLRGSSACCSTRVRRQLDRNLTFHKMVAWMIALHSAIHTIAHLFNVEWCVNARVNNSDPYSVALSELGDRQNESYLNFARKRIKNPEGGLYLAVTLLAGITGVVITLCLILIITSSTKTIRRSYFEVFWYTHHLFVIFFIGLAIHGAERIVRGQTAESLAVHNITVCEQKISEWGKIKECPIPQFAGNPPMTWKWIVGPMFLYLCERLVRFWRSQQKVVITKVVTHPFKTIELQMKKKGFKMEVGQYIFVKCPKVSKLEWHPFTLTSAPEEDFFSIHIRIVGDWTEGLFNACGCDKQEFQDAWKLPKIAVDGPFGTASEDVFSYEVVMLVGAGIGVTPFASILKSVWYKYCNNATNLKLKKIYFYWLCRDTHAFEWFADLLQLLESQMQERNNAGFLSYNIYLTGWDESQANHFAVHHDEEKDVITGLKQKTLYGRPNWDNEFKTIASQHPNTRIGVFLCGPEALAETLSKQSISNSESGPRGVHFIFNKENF
# Sequence of NADPH oxidase 4 (Homo sapiens) (Q9NPH5 whole entry, looked up): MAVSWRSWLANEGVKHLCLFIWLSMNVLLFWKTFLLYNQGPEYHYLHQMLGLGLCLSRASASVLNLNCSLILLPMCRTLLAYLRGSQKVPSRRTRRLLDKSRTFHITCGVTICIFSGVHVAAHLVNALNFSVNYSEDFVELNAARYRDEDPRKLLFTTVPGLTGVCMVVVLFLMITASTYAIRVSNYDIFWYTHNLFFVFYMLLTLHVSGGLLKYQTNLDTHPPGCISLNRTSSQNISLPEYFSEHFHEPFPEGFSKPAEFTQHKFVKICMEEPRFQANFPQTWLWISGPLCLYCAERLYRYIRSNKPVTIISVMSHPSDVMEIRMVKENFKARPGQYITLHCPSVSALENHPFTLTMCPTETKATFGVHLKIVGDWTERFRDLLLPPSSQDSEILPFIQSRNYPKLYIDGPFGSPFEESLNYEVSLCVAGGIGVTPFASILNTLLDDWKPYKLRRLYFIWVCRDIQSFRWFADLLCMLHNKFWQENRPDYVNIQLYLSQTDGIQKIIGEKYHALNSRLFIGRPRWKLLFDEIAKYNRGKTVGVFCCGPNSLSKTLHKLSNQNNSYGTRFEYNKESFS
# Sequence of Torsin-1A (Homo sapiens) (O14656 whole entry, looked up): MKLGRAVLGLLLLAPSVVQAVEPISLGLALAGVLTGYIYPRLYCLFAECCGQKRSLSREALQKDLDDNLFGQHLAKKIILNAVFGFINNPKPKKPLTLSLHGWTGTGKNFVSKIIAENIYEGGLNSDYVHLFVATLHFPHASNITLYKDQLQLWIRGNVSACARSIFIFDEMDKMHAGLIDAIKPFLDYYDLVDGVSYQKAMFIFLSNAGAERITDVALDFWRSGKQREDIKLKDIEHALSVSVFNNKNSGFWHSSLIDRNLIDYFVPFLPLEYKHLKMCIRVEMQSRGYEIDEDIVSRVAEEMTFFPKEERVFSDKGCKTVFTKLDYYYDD
# Sequence of Streptavidin (Streptomyces avidinii) (P22629 whole entry, looked up): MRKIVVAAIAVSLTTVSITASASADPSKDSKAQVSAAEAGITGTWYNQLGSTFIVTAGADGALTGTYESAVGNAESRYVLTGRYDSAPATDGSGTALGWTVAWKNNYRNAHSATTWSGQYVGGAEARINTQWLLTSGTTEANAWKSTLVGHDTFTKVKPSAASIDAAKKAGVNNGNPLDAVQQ
SMILES,composite z-score [1],z-score [2],z-score [3],z-score [4],z-score [5],composite z-score [6],composite z-score [7],composite z-score (Torsin-1A (Homo sapiens) [8]),composite z-score (Torsin-1A (Homo sapiens) [9]),composite z-score [10],z-score [11],composite z-score [12],z-score [13],z-score [14],z-score [15],z-score [16],z-score [17],z-score [18],z-score [19],z-score [20]
C[N+](C)(C)CCCCNC(=O)[C@H]1C[C@H]2C(=O)N[C@@H](Cc3ccccc3)C(=O)N2[C@H]1c1cccc(OCCO)c1,0.278,-0.15 (inactive),-0.495 (inactive),-0.13 (inactive),-0.384 (inactive),0.313,0.152,0.971,0.342,2.23,0.0946 (inactive),0.186,5.34 (inactive),0.772 (inactive),-0.835 (inactive),0.818 (inactive),0.17,-0.423 (inactive),-0.824 (inactive),-0.418
COc1ccc([Si](C)(C)[C@@H]2[C@@H](CC(=O)N(CCO)Cc3ccccc3)O[C@]3(C(=O)N(Cc4ccc(I)cc4)c4ccccc43)[C@H]2C)cc1,0.29,-4.48 (inactive),-0.129 (inactive),-0.505 (inactive),-0.905 (inactive),0.349,1.22,0.402,0.603,2.01,0.452 (inactive),1.03,5.81 (inactive),1.02 (inactive),0.408 (inactive),0.794 (inactive),0.421,0.454 (inactive),1.6 (inactive),1.55
O=C1O[C@@H](c2ccccc2)[C@@H](c2ccccc2)N2[C@@H](c3ccc(OCCO)cc3)[C@]3(C(=O)Nc4ccc(C#CC5(O)CCCCCC5)cc43)[C@@H](C(=O)O)[C@H]12,0.213,-0.72 (inactive),-0.448 (inactive),-0.0246 (inactive),0.371 (inactive),0.351,-0.0695,0.562,0.695,0.633,1.87 (inactive),-0.0862,-1.17 (inactive),-0.927 (inactive),-8.35 (active),-0.76 (inactive),0.169,2.21 (inactive),-0.56 (inactive),0.314
COc1ccc([Si](C)(C)[C@@H]2[C@@H](CC(=O)N(CCO)Cc3ccccc3)O[C@]3(C(=O)N(Cc4ccc(N5C(=O)c6cccc7cccc5c67)cc4)c4ccccc43)[C@H]2C)cc1,0.0547,-4.28 (inactive),-0.298 (inactive),0.12 (inactive),-0.204 (inactive),0.22,-0.0112,0.37,0.0705,1.8,-0.414 (inactive),0.004,7.3 (inactive),2.33 (inactive),0.296 (inactive),1.14 (inactive),0.487,1.28 (inactive),-0.496 (inactive),2.72
CC(C)=CCCC(C)=CC(O)C1C=CC2C(=O)NC(=O)C2N1Nc1ccc(Cl)cc1Cl (stereo not given),0.623,-1.64 (inactive),-0.815 (inactive),0.822 (inactive),0.501 (inactive),1.26,-0.0035,-0.0743,0.622,0.737,-2.85 (inactive),0.544,7.58 (inactive),1.61 (inactive),-0.519 (inactive),1.39 (inactive),-0.498,-1.84 (inactive),-5.04 (inactive),-1.53
CC(C)N1C(=O)c2ccccc2[C@](C)(C(=O)NCC(F)(F)F)[C@@H]1c1ccc(CO)cc1,-0.218,-0.167 (inactive),0.633 (inactive),0.414 (inactive),-0.0278 (inactive),-0.913,0.0516,-0.978,0.33,-0.982,0.481 (inactive),0.402,0.834 (inactive),-0.0162 (inactive),-0.377 (inactive),-0.16 (inactive),0.0308,0.91 (inactive),0.89 (inactive),0.783
COc1ccc([Si](C)(C)[C@@H]2[C@@H](CC(=O)N3CCC[C@H]3CO)O[C@]3(C(=O)N(Cc4ccc(N5CCOC5=O)cc4)c4ccccc43)[C@H]2C)cc1,-0.014,-3.75 (inactive),-0.0278 (inactive),2.4 (inactive),-1.2 (inactive),0.084,-0.024,0.515,0.557,1.42,1.3 (inactive),-0.0099,6.25 (inactive),0.176 (inactive),-1.52 (inactive),-0.774 (inactive),0.615,2.64 (inactive),1.57 (inactive),3.85
CC(C)OC(=O)CC(=O)CC(O)c1cccc([N+](=O)[O-])c1 (stereo not given),0.457,-3.92 (inactive),-2.34 (inactive),-0.676 (inactive),-0.185 (inactive),1.14,-0.0221,-0.324,2.75,-0.352,1.27 (inactive),0.318,3.27 (inactive),0.79 (inactive),-1.39 (inactive),-0.295 (inactive),2.1,-0.068 (inactive),0.147 (inactive),0.435
